Shown are actives, neighbours in structure and some others; about 1% of the full set was active somewhere.
ugtP null kill – compounds lethal to S. aureus RN4220 ugtP deletion mutant. OD600 growth, 16 h. growth inhibition, % (no concentration beside the values). hit rate 0.54% among 330,000; in the data active = growth inhibition above about 68%;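 also: plate controls were untreated wells for no effect and antibiotic for full effect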
RN4220 kill – kills Staphylococcus aureus RN4220 | S. aureus RN4220 growth, OD600, 16 h | inhibition, % (no concentration beside the values) | hit rate 0.33% among 330,000; in the data active = inhibition above about 85%;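 also: plate controls were untreated cells for no effect and reference antibiotic for full effect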
Mtb hypoxia rep – inhibitors of hypoxia-regulated fluorescent reporter in Mycobacterium tuberculosis. fluorescence inhibition, % (concentration not given with the values). hit rate 0.1% among 300,000. M. tuberculosis hypoxia-regulated fluorescent reporter, fluorescence; in the data active = fluorescence inhibition mostly above about 23%, no sharp cut-off; inactive = mostly below about 17%
SSB-PriA inh – K. pneumoniae PriA-SSBct interaction inhibition; inhibition, % at 33 µM; hit rate 0.6% among 430,000; AID 1272365; AlphaScreen SSBct-PriA binding, biotinylated peptide; in the data active = inhibition mostly above about 37%, no sharp cut-off; inactive = mostly below about 20%;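 also: plate controls were negative control peptide for no effect and reference peptide for full effect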
Mtb betalactam – beta-lactam sensitization of Mtb H37Rv; M. tuberculosis H37Rv growth with meropenem, percent inhibition; inhibition, % at 25 µM; hit rate 0.27% among 330,000; call rule not given here;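 also: growth measured after seven days incubation then overnight dye step; 0% = bacteria only wells and 100% = bacteria with antibiotic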
* marks the source's active call; other numbers are inactive results; ? = inconclusive; · = no result shown; ! = repeats disagree.

SMILES	ugtP null kill	RN4220 kill	Mtb hypoxia rep	SSB-PriA inh	Mtb betalactam
CN(CC(=O)N1CCCSC[C@@H]1CN1CCOCC1)S(C)(=O)=O	·	·	·	-4	·
O=C(O)C(Cc1ccccc1)N1C(=O)c2c(Cl)c(Cl)c(Cl)c(Cl)c2C1=O (stereo not given)	86*!	39	3	-1	-6
COc1ccc(Cn2c(SCc3ccc(C)cc3)nc3cc(OC)c(OC)cc3c2=N)cc1Cl	99*	100*	6	-14	100
COc1ccc2cc(C(=O)NCC3CCN(C(=O)c4ccccc4F)CC3)[nH]c2c1	·	·	·	-3	·
CCC1CCCCN1S(=O)(=O)c1ccc(C(=O)Nc2nnc(-c3ccccc3Cl)o2)cc1 (stereo not given)	98*	99*	5	-12	94
O=C(Oc1c(CN2CCOCC2)cc(Cl)c2cccnc12)c1ccccc1Br	2	6	2	5	97
CC(=O)c1ccc(C(=O)N(CCCn2ccnc2)c2nc3c(C)cc(C)cc3s2)cc1	·	·	·	49*	·
Cc1cc(-c2nnc(NC(=O)c3cc(C)on3)o2)n(C)n1	·	·	·	-5	·
O=C(O)CSc1nnc(-c2cccc(S(=O)(=O)N3CCCC3)c2)o1	·	·	·	9	·
CSc1ccc2nc(Nc3ccc4c(c3)OCCO4)sc2c1	·	·	·	33	·
COc1cc(Cl)c(C)cc1NC(=O)CSc1cc(Cl)ccc1Cl	95*	1	2	-8	1
CON/C=C(\C=Nc1ccccc1)c1ncc(C(F)(F)F)cc1Cl	96*	-1	4	·	-1
Cc1nc(Nc2ccc(NC(=O)c3ccc(S(=O)(=O)N(C)C)cc3)cc2)cc(-n2ccnc2)n1	·	·	·	-26	·
CC(C)Nc1ccc(Nc2ccnc3cc4ccccc4cc23)cc1	2	11	·	97*	94
CC(NC(=O)COC(=O)c1ccc(N2CCCC2=O)cc1)c1ccc(F)cc1 (stereo not given)	2	5	33*	-9	-1
Cc1nc(N(C)C)nc(C)c1NC(=O)c1ccc(Br)o1	·	·	·	-3	·
COc1cccc(NC(=O)CSc2ccc(-c3ccccn3)nn2)c1	·	·	·	76*	·
COc1cnc(-c2ccccn2)nc1Oc1ccc(F)cc1F	4	6	-3	53*	64
Cc1nnc(SCC2=C(C(=O)O)N3C(=O)C(NC(=O)COc4ccc(F)cc4)C3SC2)s1 (stereo not given)	97*	100*	·	-1	·
Cn1cc(C(=O)NCC2CCN(c3nccnc3C#N)CC2)nn1	·	·	·	-15	·
CCOc1ccccc1-c1nc(COC(=O)c2nnn(-c3ccc(OC)cc3)c2C)c(C)o1	·	·	·	4	·
CCc1ccc(OCc2ccc(C(=O)NCc3ccccn3)o2)cc1	20	21	-1	-7	-9
O=Cc1ccc(O)c2ncccc12	15	20	10	94*	·
Cc1ccc2sc(N(CCN(C)C)C(=O)c3ccc4ccccc4c3)nc2c1C	-35	-9	-9	45*!	4
CCCN(CCC)S(=O)(=O)c1ccc(C(=O)Nc2nnc(-c3cc(OC)cc(OC)c3)o2)cc1	21	55	·	-14	85
SMILES	ugtP null kill	RN4220 kill	Mtb hypoxia rep	SSB-PriA inh	Mtb betalactam
Cc1nnsc1C(=O)NCCCn1ccnc1-c1ccccc1	·	·	·	1	·
O=C(c1cc(-c2ccco2)on1)N1CCOC(c2cc(Cl)cc(Cl)c2)C1 (stereo not given)	·	·	·	-12	·
NC(=O)c1nnn(-c2cccc(F)c2)c1N	·	·	·	5	·
O=C(NCc1nnnn1-c1cccc(F)c1)c1cc2ccccc2oc1=O	·	·	·	0	·
COc1ccc2c(c1)NC(C)(C)C=C2C	-4	5	4	9	3
N#Cc1ccc(NCC(=O)N2CCN(S(=O)(=O)c3ccccc3)CC2)cc1	1	2	43*	-8	-8
CNc1nc(NN)nc(Nc2ccccc2)n1	10	12	6	105*	39
CC1(C)CC(=O)C2=C(C1)NC1=C(C(=O)c3ccccc31)C2c1ccc(O)cc1 (stereo not given)	-3	0	-1	50*	-3
Cc1ccc(C(=O)Nc2nc(-c3ccccn3)cs2)cc1S(=O)(=O)N1CCOCC1	-9	11	4	43*	86
O=C(CN1CC(c2nc(C3CC3)no2)C1)NC[C@H]1CCCO1	·	·	·	-1	·
O=C(c1ccc(-n2cccc2)cc1)N1CCS[C@H](c2ccccc2)CC1	·	·	·	35*	·
O=[N+]([O-])c1ccc(N=Nc2c(Cl)cc(O)cc2Cl)cc1	99*	100*	-5	38	99
Cc1ccc2sc(N(CCCn3ccnc3)C(=O)c3ccco3)nc2c1C	·	·	·	88*	·
COC(=O)COc1cc(-c2ccc(OC)cc2)nc2ccc(NC(=O)c3c(F)cccc3F)cc12	·	·	·	-1	·
CCN1CCOc2ccc(NC(=O)c3cccc(OC)c3OC)cc2C1=O	·	·	·	1	·
Oc1cccc2ccc(/C=C/c3ccccc3Cl)nc12	91*	83	11	-1	98
Cc1cccc(Oc2cc([N+](=O)[O-])cc3c2C(=O)Nc2ccccc2O3)c1	97*	98*	1	-10	-5
CCCCC(=O)Nc1sc(C)c(C)c1C(N)=O	·	·	·	11	·
CCOC(=O)C1=C(C)N=c2s/c(=C/C=C/c3ccc([N+](=O)[O-])cc3)c(=O)n2C1c1cccs1 (stereo not given)	·	·	·	5	·
O=C(NCc1cccc(Cl)c1)c1cccc(S(=O)(=O)N2CCCCC2)c1	-3	3	29*	-8	-1
CCOC(=O)N1CCN(C(=O)CSc2nnc(CCc3nc4ccccc4s3)o2)CC1	·	·	·	-6	·
O=C(c1cc2ccccc2oc1=O)N1CCN(Cc2nc(-c3ccc(F)cc3)cs2)CC1	·	·	·	7	·
Cn1nc([N+](=O)[O-])c(C(C#N)c2nc3ccccc3s2)c(Cl)c1=O (stereo not given)	·	·	·	92*	·
CCNC(=S)NNC(=O)c1ccccn1	3	7	-4	92*	48
COC(=O)c1ccccc1NC(=O)CSc1ccc2ccccc2n1	·	·	·	-13	·
SMILES	ugtP null kill	RN4220 kill	Mtb hypoxia rep	SSB-PriA inh	Mtb betalactam
O=C(CSc1ccc(-c2ccccn2)nn1)Nc1ccccc1Cl	·	·	·	65*	·
CCCN1CCCc2cc(CCNS(=O)(=O)c3ccc(C)cc3)ccc21	·	·	·	71	·
CCOc1ccc(/C=C/C(=O)c2c(O)c3ccccc3oc2=O)cc1	92*	-5	-1	-8	79
O=[N+]([O-])c1cccnc1Sc1ncccc1O	·	·	·	35	·
O=C(Nc1nnc(C2CCCCC2)s1)c1ccccn1	·	·	·	70*	·
N#CC1=C(N)N(c2ccccc2C#N)C2=C(C(=O)CCC2)C1c1ccsc1 (stereo not given)	5	6	3	10	-21
Cc1cccc(C=CC(=O)c2ccc([N+](=O)[O-])o2)c1	100*	101*	·	·	·
CCCCOc1ccc(CSCCN=C(N)N)cc1	100*	21	4	-14	·
Nc1ccc2nc(CCCCCCc3nc4ccc(N)cc4[nH]3)[nH]c2c1	-4	0	0	33	-2
COc1cc(CNCCc2c[nH]c3ccccc23)ccc1OCc1ccccc1F	-44	-7	4	38*	98
Cc1ccn(-c2ccc(N3CCN(C(=O)c4ccco4)CC3)nn2)n1	·	·	·	-20	·
CC(C)c1cc(C(C)C)c(C(C)C)c([N+](=O)[O-])c1N	·	·	·	35*	·
CCCCOc1ccc(CN=C(N)N)cc1Cl	100*	5	7	-14	-5

Bioassay records as filed in PubChem.
